Experimental data published in ChEMBL document CHEMBL3988442, “University of Dundee, Small-Polar-MMV Screening Library” (2021).
For some of these results: Measured potencies and affinities stand elsewhere.

Experiments:
Set-up in all cases: scale not given: direction of the effect not stated beside the values
[1] = target: Protein translocase subunit SecA (Escherichia coli (strain K12)) (UniProt P10408); assay: Assay to Identify E. coli SecA ATPase Inhibitors; assay type: functional; settings: 30 µM
[2] = target: T1, Ubiquitin-activating enzyme e1, putative (Leishmania donovani (strain BPK282A1)) (UniProt E9BSI1); assay: Leishmania donovani Ubiquitin Activating Enzyme (LdE1); assay type: functional; settings: 30 µM
T1 sequence (whole entry): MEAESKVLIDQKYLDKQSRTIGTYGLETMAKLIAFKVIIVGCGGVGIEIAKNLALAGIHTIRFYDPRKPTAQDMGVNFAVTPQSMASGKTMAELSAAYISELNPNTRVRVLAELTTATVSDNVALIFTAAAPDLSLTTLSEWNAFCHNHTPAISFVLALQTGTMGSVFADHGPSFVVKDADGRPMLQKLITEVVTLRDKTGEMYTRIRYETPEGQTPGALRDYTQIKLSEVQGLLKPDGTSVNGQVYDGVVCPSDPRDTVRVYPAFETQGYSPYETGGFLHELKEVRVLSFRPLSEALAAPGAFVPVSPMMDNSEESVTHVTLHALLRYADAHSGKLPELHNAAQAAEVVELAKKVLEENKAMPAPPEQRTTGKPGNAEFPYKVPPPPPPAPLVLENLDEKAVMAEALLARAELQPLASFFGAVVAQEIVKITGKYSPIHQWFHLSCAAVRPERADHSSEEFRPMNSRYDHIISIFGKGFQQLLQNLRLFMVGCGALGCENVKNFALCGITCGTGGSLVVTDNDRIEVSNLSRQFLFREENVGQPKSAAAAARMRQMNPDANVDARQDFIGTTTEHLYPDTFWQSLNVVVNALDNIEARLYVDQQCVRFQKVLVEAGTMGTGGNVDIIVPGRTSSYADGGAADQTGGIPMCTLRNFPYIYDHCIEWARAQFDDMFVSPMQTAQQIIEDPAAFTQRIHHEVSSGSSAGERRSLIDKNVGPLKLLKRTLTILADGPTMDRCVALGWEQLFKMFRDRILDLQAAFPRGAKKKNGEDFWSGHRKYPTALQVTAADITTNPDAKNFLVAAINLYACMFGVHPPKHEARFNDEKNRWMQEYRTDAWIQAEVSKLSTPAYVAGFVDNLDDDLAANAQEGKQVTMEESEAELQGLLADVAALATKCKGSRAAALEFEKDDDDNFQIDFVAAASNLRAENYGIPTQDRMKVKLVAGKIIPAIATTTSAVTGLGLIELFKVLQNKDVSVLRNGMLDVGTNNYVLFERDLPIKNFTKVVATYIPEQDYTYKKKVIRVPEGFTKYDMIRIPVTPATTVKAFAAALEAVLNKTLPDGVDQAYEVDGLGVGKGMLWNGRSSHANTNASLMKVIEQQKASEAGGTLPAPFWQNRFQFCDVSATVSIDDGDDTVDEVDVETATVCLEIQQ

[3] = target: AMP-activated protein kinase, AMPK (Homo sapiens) (UniProt P54646+O43741+P54619+Q9UGJ0+Q9Y478+Q13131+Q9UGI9); assay: AMP-dependent Kinase enzyme assay. An in vitro enzyme assay that detects ADP turnover that is directly proportional to AMPK activity. This uses naive AMPK that is activated during the assay with MK-8722; assay type: functional; settings: 30 µM
[4] = target: Sialic acid-binding Ig-like lectin 9 (Homo sapiens) (UniProt Q9Y336); assay: Hs-Siglec9 ALPHAscreen SOP 20170721; settings: 10 µM
Trypanosoma cruzi = assay: Trypanosoma cruzi phosphomannomutase and mannose-1-phosphate guanylyltransferase assay; assay type: functional; settings: 10 µM
[5] = target: T2, Arginase-2, mitochondrial (Homo sapiens) (UniProt P78540); assay: in vitro enzyme assay to detect the production of urea directly proportional to the activity of Arginase II; assay type: functional; settings: 33.3 µM; further: in the data most compounds retested in dose-response had high values
T2 sequence (whole entry): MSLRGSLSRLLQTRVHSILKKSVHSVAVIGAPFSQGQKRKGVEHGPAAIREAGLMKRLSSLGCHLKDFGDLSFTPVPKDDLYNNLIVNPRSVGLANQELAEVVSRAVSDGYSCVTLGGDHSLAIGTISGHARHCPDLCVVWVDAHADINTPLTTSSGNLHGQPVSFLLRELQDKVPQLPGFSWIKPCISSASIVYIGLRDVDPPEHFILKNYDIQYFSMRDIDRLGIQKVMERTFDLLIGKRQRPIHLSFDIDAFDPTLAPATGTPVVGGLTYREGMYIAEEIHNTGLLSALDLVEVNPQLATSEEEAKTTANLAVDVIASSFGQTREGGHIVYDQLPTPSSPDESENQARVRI

[6] = target: T3, Proteasome subunit beta (Trypanosoma cruzi) (UniProt O96673); assay: Trypanosoma cruzi proteasome chymotrypsin-like activity (TcProtChymo) assay.; further: in the data most compounds retested in dose-response had high values; assay type: functional; settings: 9.37 µM
T3 sequence (whole entry): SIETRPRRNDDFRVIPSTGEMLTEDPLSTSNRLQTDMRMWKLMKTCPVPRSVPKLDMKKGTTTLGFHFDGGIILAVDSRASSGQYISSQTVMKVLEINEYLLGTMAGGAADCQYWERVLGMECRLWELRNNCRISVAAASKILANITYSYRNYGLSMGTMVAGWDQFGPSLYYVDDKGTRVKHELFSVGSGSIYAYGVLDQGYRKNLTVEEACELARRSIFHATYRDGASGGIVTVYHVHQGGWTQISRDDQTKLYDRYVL

Homo sapiens = organism: Homo sapiens; assay: To identify inhibition of the IFN signalling (Jak-Stat) pathway via expression of an eGFP reporter gene under the control of an IFN-stimulated response element (ISRE) containing MxA promoter.; assay type: functional; settings: 30 µM
[7] = target: T4, Tyrosyl-tRNA synthetase, putative (Trypanosoma cruzi (strain CL Brener)) (UniProt Q4DSP6); assay: Trypanosoma cruzi tyrosyl tRNA synthetase (TcYRS) _High Tyrosine SOP; assay type: functional; settings: 30 µM; further: in the data most compounds retested in dose-response had high values
T4 sequence (whole entry): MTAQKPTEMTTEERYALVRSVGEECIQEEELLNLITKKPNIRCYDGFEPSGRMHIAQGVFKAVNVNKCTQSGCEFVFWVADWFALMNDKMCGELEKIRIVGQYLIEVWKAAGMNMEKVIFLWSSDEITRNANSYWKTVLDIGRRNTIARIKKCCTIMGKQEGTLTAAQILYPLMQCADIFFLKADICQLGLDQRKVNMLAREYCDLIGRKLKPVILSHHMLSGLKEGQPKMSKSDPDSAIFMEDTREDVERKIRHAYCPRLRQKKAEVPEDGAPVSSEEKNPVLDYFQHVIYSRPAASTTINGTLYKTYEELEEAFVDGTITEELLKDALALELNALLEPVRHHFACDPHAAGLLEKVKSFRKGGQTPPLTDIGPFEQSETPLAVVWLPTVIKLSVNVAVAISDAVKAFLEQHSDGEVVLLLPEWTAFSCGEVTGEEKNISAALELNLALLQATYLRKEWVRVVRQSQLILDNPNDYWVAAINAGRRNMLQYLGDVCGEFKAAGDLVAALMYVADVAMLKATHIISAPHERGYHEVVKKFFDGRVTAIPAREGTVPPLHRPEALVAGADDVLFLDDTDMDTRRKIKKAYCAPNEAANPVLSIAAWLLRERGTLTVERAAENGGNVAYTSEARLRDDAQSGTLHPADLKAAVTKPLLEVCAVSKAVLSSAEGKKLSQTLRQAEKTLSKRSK

[8] = target: T4, Tyrosyl-tRNA synthetase, putative (Trypanosoma cruzi (strain CL Brener)); assay: Trypanosoma cruzi tyrosyl tRNA synthetase (TcYRS) SOP; assay type: functional; settings: 30 µM
[9] = target: Chromo domain-containing protein 1 (Saccharomyces cerevisiae (strain ATCC 204508 / S288c) (Baker's yeast)) (UniProt P32657); assay: ScCHD-1 Enzyme Inhibition Assay; assay type: functional; settings: 30 µM; further: in the data most compounds retested in dose-response had high values
Chromo domain-containing protein 1 (Saccharomyces cerevisiae (strain ATCC 204508 / S288c) (Baker's yeast)), sequence (P32657 whole entry, the tested form may be a part): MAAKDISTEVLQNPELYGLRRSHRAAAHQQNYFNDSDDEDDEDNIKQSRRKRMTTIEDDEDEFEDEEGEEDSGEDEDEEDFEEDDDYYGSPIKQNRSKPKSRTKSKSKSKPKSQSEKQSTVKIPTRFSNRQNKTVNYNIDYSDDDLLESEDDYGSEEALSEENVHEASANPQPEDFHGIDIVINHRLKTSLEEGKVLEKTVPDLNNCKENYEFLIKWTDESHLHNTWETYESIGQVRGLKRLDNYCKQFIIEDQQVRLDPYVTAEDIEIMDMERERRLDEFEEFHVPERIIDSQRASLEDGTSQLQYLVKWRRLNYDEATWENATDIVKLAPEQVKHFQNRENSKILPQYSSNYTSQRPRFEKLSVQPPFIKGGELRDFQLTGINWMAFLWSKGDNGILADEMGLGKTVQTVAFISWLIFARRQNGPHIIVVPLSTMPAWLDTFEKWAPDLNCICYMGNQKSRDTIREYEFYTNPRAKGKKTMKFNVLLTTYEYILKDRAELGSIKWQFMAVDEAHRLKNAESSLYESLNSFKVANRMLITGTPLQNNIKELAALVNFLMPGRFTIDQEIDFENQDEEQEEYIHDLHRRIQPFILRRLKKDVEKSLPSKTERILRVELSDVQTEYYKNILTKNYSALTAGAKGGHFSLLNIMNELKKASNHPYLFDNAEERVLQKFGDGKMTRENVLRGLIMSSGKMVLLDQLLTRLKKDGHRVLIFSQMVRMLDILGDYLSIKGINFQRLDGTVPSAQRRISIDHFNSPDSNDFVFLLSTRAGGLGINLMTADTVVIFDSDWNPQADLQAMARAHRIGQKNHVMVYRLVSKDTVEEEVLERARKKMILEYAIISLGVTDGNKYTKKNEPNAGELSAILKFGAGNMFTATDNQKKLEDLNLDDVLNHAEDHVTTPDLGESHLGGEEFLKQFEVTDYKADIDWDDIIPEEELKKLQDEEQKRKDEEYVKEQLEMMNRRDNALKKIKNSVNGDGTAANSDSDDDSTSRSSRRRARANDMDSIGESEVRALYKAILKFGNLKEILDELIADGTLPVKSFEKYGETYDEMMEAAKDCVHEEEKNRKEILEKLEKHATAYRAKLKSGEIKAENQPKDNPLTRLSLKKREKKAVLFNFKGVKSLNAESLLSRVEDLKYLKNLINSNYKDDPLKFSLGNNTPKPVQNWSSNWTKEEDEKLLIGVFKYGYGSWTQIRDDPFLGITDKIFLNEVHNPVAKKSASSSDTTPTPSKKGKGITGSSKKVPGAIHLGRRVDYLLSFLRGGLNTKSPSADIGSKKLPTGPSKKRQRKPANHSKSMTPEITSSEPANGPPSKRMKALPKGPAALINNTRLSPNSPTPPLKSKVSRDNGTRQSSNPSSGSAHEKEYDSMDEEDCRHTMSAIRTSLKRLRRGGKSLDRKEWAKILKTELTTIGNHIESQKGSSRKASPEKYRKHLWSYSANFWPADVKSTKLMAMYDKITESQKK

Protein translocase subunit SecA (Escherichia coli (strain K12)), sequence (P10408 whole entry): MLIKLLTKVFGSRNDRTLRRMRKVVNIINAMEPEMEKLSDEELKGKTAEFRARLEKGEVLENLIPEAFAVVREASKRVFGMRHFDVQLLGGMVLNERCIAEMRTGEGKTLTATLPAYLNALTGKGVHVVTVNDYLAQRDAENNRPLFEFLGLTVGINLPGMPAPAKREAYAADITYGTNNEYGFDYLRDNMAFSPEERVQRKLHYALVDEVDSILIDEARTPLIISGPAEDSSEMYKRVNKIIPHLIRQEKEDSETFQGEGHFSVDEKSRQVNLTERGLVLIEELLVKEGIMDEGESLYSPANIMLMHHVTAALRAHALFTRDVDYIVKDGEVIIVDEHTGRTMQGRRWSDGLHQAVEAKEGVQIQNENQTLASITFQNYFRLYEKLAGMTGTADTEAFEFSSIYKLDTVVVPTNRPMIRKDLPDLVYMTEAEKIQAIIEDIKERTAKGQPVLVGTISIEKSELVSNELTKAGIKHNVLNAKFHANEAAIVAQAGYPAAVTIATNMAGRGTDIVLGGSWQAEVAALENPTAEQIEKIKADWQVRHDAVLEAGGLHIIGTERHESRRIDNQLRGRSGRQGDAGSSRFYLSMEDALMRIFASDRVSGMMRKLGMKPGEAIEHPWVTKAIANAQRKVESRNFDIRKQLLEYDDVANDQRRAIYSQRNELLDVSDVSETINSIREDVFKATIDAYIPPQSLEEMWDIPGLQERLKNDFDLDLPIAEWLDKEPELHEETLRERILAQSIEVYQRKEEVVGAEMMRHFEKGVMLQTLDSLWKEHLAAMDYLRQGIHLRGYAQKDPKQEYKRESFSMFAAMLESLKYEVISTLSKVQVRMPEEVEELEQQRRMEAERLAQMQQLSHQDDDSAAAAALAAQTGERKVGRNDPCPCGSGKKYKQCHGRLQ
Sialic acid-binding Ig-like lectin 9 (Homo sapiens), sequence (Q9Y336 whole entry): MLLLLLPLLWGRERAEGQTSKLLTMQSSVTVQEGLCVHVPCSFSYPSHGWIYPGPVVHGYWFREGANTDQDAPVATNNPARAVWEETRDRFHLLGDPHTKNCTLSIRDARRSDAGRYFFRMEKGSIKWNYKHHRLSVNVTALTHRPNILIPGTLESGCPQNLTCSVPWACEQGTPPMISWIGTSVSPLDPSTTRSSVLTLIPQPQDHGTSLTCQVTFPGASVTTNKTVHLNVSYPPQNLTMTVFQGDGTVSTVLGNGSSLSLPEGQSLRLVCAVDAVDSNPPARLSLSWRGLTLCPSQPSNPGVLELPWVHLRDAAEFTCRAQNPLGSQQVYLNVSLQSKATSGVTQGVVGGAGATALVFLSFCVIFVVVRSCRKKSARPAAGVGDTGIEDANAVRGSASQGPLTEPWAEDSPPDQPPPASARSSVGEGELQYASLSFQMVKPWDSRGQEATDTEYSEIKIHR

SMILES: CCN(Cc1nc2c(cnn2C)c(=O)[nH]1)Cc1cccs1
- Percent Effect [1]: -4.13%
- Percent Effect [2]: 15.6%
- Percent Effect [3]: -1.29%
- Percent Effect [4]: -13.1%
- Percent Effect (Trypanosoma cruzi): 4.6%
- Percent Effect [5]: -10.3%
- Percent Effect [6]: 15.3%
- Percent Effect (Homo sapiens): -0.846%
- Percent Effect [7]: 7.62%
- Percent Effect [8]: 25.9%
- Percent Effect [9]: -21.1%

SMILES: O=C1CC(c2ccncc2)C2(CCN(C(=O)c3ccc[nH]3)CC2)N1 (stereo unspecified)
- Percent Effect [1]: -2.27%
- Percent Effect [2]: 18.9%
- Percent Effect [3]: -1.68%
- Percent Effect [4]: -16.4%
- Percent Effect (Trypanosoma cruzi): 4.01%
- Percent Effect [5]: -5.41%
- Percent Effect [6]: 8.86%
- Percent Effect (Homo sapiens): 14.6%
- Percent Effect [7]: 3.24%
- Percent Effect [8]: 15.4%
- Percent Effect [9]: -0.00396%

SMILES: CCCN1CCN(C(=O)c2cnccn2)[C@H]2CS(=O)(=O)C[C@H]21
- Percent Effect [1]: -2.77%
- Percent Effect [2]: 2.7%
- Percent Effect [3]: -5.74%
- Percent Effect [4]: 30.7%
- Percent Effect (Trypanosoma cruzi): 3.86%
- Percent Effect [5]: 2.38%
- Percent Effect [6]: 2.93%
- Percent Effect (Homo sapiens): 6.26%
- Percent Effect [7]: 4.76%
- Percent Effect [8]: 12.2%
- Percent Effect [9]: -5.99%

SMILES: CCOc1cccc(C(C)NC(=O)N2CCC(C(N)=O)CC2)c1 (stereo unspecified)
- Percent Effect [1]: -2.51%
- Percent Effect [2]: 2.7%
- Percent Effect [3]: -1.93%
- Percent Effect [4]: 5.06%
- Percent Effect (Trypanosoma cruzi): -1.93%
- Percent Effect [5]: -0.952%
- Percent Effect [6]: 3.97%
- Percent Effect (Homo sapiens): 14.3%
- Percent Effect [7]: 3.7%
- Percent Effect [8]: 9.76%
- Percent Effect [9]: -1.95%

SMILES: O=C(Nc1nncs1)NC1CCOc2ccccc21 (stereo unspecified)
- Percent Effect [1]: -3.81%
- Percent Effect [2]: 2.74%
- Percent Effect [3]: 5.12%
- Percent Effect [4]: -2.09%
- Percent Effect (Trypanosoma cruzi): -6.55%
- Percent Effect [5]: -0.399%
- Percent Effect [6]: 9.85%
- Percent Effect (Homo sapiens): 17%
- Percent Effect [7]: 2.08%
- Percent Effect [8]: 13.6%
- Percent Effect [9]: -8.1%

SMILES: CC(C)c1ncc2c(n1)CN(Cc1cccc(OCC(N)=O)c1)CC2
- Percent Effect [1]: -3.71%
- Percent Effect [2]: 10.5%
- Percent Effect [3]: -32.8%
- Percent Effect [4]: 10.8%
- Percent Effect (Trypanosoma cruzi): 2.44%
- Percent Effect [5]: 4.6%
- Percent Effect [6]: -1%
- Percent Effect (Homo sapiens): -8.11%
- Percent Effect [7]: 8.33%
- Percent Effect [8]: 0%
- Percent Effect [9]: 4.59%

SMILES: COCC(=O)N1CCN(Cc2coc(-c3cccc(F)c3)n2)CC1
- Percent Effect [1]: -5.28%
- Percent Effect [2]: 0%
- Percent Effect [3]: 2.98%
- Percent Effect [4]: 4.95%
- Percent Effect (Trypanosoma cruzi): -2.62%
- Percent Effect [5]: 0%
- Percent Effect [6]: 1.18%
- Percent Effect (Homo sapiens): 9.99%
- Percent Effect [7]: 8.74%
- Percent Effect [8]: 7.32%
- Percent Effect [9]: 1.75%

SMILES: Cc1cc(C)n(CC2CCCN2Cc2c(C)noc2C)n1 (stereo unspecified)
- Percent Effect [1]: -2.91%
- Percent Effect [2]: -2.7%
- Percent Effect [3]: 33.8%
- Percent Effect [4]: 8.4%
- Percent Effect (Trypanosoma cruzi): 6.51%
- Percent Effect [5]: -0.802%
- Percent Effect [6]: 5.59%
- Percent Effect (Homo sapiens): 9.49%
- Percent Effect [7]: 2.46%
- Percent Effect [8]: 11.1%
- Percent Effect [9]: -10.7%

SMILES: Cc1ccc(-c2nc(CN3CCc4nn(C)c(=O)cc4C3)co2)cc1
- Percent Effect [1]: -3.32%
- Percent Effect [2]: 35.1%
- Percent Effect [3]: -173%
- Percent Effect [4]: 1.71%
- Percent Effect (Trypanosoma cruzi): -2.74%
- Percent Effect [5]: 1.2%
- Percent Effect [6]: 17.1%
- Percent Effect (Homo sapiens): 11.3%
- Percent Effect [7]: 3.45%
- Percent Effect [8]: 13.6%
- Percent Effect [9]: -6.66%

SMILES: COCCN1C[C@@H]2CN(c3ncccn3)C[C@@H]2C1=O
- Percent Effect [1]: -4.06%
- Percent Effect [2]: 2.7%
- Percent Effect [3]: 0.915%
- Percent Effect [4]: -6.74%
- Percent Effect (Trypanosoma cruzi): -0.586%
- Percent Effect [5]: -4.17%
- Percent Effect [6]: 8.2%
- Percent Effect (Homo sapiens): -19.7%
- Percent Effect [7]: 76.2%
- Percent Effect [8]: -1.22%
- Percent Effect [9]: 474%

SMILES: O=C(CCn1cccn1)N1CCN(CC(F)F)CC1
- Percent Effect [1]: -2.93%
- Percent Effect [2]: 16.2%
- Percent Effect [3]: -2.79%
- Percent Effect [4]: -4.78%
- Percent Effect (Trypanosoma cruzi): -0.836%
- Percent Effect [5]: 0.554%
- Percent Effect [6]: 4.13%
- Percent Effect (Homo sapiens): 14.6%
- Percent Effect [7]: 9.9%
- Percent Effect [8]: 25.6%
- Percent Effect [9]: -5.97%
